# According to PubChem BioAssay AID743025 (Vanderbilt Specialized Chemistry Center, 2013):
# Calls of active or inactive are those of the source.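 Rule for the calls: active = IC50 below 10 µM at human M5 in a calcium flux test, acting as a negative modulator; inactive = the rest.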
# Target: Muscarinic acetylcholine receptor M5 (Homo sapiens) (UniProt P08912)
# Experiment: M5 muscarinic receptor negative allosteric modulators, cell-based, single concentration, human M5 (AID 743025)
# Settings: CHO-K1 hM5, ACh EC80 calcium flux, Fluo-4; at 10 µM; hits give low values
# Chain of Muscarinic acetylcholine receptor M5 (Homo sapiens) (P08912 whole entry, looked up): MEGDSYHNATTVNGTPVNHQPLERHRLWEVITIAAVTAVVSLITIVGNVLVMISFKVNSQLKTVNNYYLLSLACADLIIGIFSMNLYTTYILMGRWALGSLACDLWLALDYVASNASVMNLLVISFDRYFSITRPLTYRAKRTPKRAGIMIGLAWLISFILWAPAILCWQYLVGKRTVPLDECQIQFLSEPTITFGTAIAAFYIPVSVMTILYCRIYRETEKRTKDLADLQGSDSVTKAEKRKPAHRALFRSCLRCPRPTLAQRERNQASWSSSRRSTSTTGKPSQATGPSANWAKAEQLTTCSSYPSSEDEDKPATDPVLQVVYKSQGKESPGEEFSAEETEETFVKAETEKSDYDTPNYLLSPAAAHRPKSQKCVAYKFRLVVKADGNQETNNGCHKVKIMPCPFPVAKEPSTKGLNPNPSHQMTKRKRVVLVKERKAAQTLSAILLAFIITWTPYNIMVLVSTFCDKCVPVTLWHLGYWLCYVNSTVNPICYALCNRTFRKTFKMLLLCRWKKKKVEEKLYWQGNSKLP
row,SMILES,activity remaining
1,O=C(c1cccc(C(F)(F)F)c1)N1CCN2C(=O)c3ccccc3C12c1ccc(Cl)cc1 (stereo not given),1.89% (active)
2,O=C(c1ccc2c(c1)OCO2)N1CCN2C(=O)c3ccccc3C12c1ccc(Cl)cc1 (stereo not given),8.65% (active)
3,COc1ccc(C(=O)N2CCN3C(=O)c4ccccc4C23c2ccccc2)cc1 (stereo not given),77.7% (inactive)
4,O=C(c1cccnc1)N1CCN2C(=O)c3ccccc3C12c1ccccc1 (stereo not given),74.8% (inactive)
5,O=C(c1ccc(F)c(F)c1)N1CCN2C(=O)c3ncccc3C12c1ccccc1 (stereo not given),66.4% (inactive)
6,O=C(c1cc(F)cc(F)c1)N1CCN2C(=O)c3ccccc3C12c1ccc(F)cc1 (stereo not given),69.3% (inactive)
7,O=C(c1ccc(Cl)cc1)N1CCCN2C(=O)c3ccccc3C12c1ccccc1 (stereo not given),54% (active)
8,CC(C)(C)NC(=O)N1CCN2C(=O)c3ccccc3C12c1ccccc1 (stereo not given),83.8% (inactive)
9,Cc1ccccc1C(=O)N(C)C(c1ccccc1)c1ccccc1,81.6% (inactive)
10,Cc1ccccc1C(=O)N1CCN2C(=O)c3ccccc3C12c1ccccc1 (stereo not given),50.5% (active)
11,COc1ccc(C(=O)N2CCN3C(=O)c4ccccc4C23c2ccc(Cl)cc2)cc1F (stereo not given),74% (inactive)
12,O=C(c1cc(F)cc(F)c1)N1CCCN2C(=O)c3ccccc3C12c1ccc(Cl)cc1 (stereo not given),76.8% (inactive)
13,CCOc1ccc(C(=O)N2CCN3C(=O)c4ccccc4C23c2ccccc2)cc1 (stereo not given),61.1% (inactive)
14,O=C(c1ccccn1)N1CCN2C(=O)c3ccccc3C12c1ccc(Cl)cc1 (stereo not given),88.9% (inactive)
15,O=C(c1ccc(SC(F)(F)F)cc1)N1CCN2C(=O)c3ncccc3C12c1ccccc1 (stereo not given),62.1% (inactive)
